SMILES strings stand for the structures. About 11,000 (3.5%) of roughly 310,000 compounds were called active. Inconclusive results (about 4%) are left out. Calls follow the shape of the dose curve; as a rule, active = well fitted inhibition curve with a large enough effect; inconclusive = small, poorly fitted or top-dose-only effect, or another doubt; inactive = no such curve, though single readings can be large or run the other way. Many of the other results were omitted from the sample, so actives are more common in it than they were.
Potency is read from the fitted curve at half-maximal effect.

The target of the assay is 4'-phosphopantetheinyl transferase ffp (Bacillus subtilis) (UniProt Q9F4F7). Put plainly: qHTS Assay for Inhibitors of Bacillus subtilis Sfp phosphopantetheinyl transferase (PPTase).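 Also: the enzyme is Sfp with the accession as filed and its product quenches rhodamine fluorescence.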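 As to largest response in the series, negative = inhibition: 0% = enzyme reaction without inhibitor and -100% = no enzyme wells.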 The note with it: Biochemical Sfp PPTase activity. In short, it runs like this: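 Buffer: 50 mM Hepes-Na pH 7.6, 10 mM MgCl2, 0.01% Nonidet P-40, 0.01% BSA. Enzyme 15 nM, pre-exposed to compound 15 min; substrates then added and fluorescence change tracked over 30 min.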
Background: Quantitative high-throughput screening tests each substance at several concentrations.
Regarding `CCOC(=O)c1sc(NC(=O)c2ccncc2)nc1C`, the largest response in the series, negative = inhibition was -1.23% (inactive).

Take `CCn1c(SCC(=O)c2ccc3ccccc3c2)nnc1-c1cccs1`: the largest response in the series, negative = inhibition was -21.9% (inactive).

As for `CC(Sc1sc(=S)sc1SC(C)C(=O)O)C(=O)O` (configuration not stated), the Potency is 79.4 µM (active).

With `CCCC(C(=O)NC1CCCC1)N(C(=O)Cn1nnc(-c2ccc(C)o2)n1)c1cccc(O)c1` (configuration not stated), the largest response in the series, negative = inhibition was -2.43% (inactive).

`O=C(N/N=C/c1ccc([N+](=O)[O-])o1)c1cccc(S(=O)(=O)N2CCOCC2)c1`: the largest response in the series, negative = inhibition is -9.66% (inactive).

With `Cc1cc(C)nc(N/N=C/c2c(C)oc3ccccc23)n1`, the largest response in the series, negative = inhibition is -2.54% (inactive).

As for `Cc1sc2ncn(CC(=O)NCCCC(=O)N(C)Cc3ccccc3)c(=O)c2c1C`, the largest response in the series, negative = inhibition is 13.5% (inactive).

For the compound `CC/C=C\C/C=C\C/C=C\C/C=C\C/C=C\C/C=C\CCC(=O)NC(C)C(=O)O` (configuration not stated), the largest response in the series, negative = inhibition is -29.1% (inactive).

For `CCOC(=O)c1sc(NC(=O)c2sc(C)nc2C)nc1C`, the largest response in the series, negative = inhibition is 11.7% (inactive).

Consider `Cc1cc(C)n(-c2ccc(NC(=O)C3CCCCN3C(=O)c3cccs3)cc2)n1` (configuration not stated), for which the largest response in the series, negative = inhibition is 4.09% (inactive).

`CCc1ccc2c(c1)C1(NN=C(c3ccccc3)S1)C(=O)N2` (configuration not stated): the Potency is 8.91 µM (active).

As for `CC1CC(=O)N(CC(=O)Nc2cccc(Cl)c2)c2ccccc2S1(=O)=O` (configuration not stated), the largest response in the series, negative = inhibition was 12.1% (inactive).

As to `CCC(C(=O)NCCC(C)C)N(Cc1ccccc1Cl)C(=O)c1snc(C(N)=O)c1N` (configuration not stated), the largest response in the series, negative = inhibition was 7.3% (inactive).

For `Cc1cc(C)c2nc(-c3ccco3)cc(C(=O)O)c2c1`, the Potency is 20 µM (active).

Consider `Cc1ccc(N2CC(C(=O)NCCS(=O)(=O)N3CCN(c4ccccc4)CC3)CC2=O)cc1` (configuration not stated), for which the largest response in the series, negative = inhibition is 5.68% (inactive).

For the compound `NC(=O)CSc1nnc(NC(=O)c2ccc(Br)o2)s1`, the largest response in the series, negative = inhibition was 4.59% (inactive).

As for `CC(C)(C)c1ccc(C(=O)N2CCC(C(=O)N3CCCCC3)CC2)cc1`, the largest response in the series, negative = inhibition was 4.51% (inactive).

As to `O=C1c2cccc3cc(Br)cc(c23)C(=O)N1Nc1ccccc1`, the largest response in the series, negative = inhibition is 9.09% (inactive).

On to `COc1ccc(C(=O)Nc2c(N)nc(SCC(=O)Nc3ccc(C(C)=O)cc3)[nH]c2=O)cc1`, for which the largest response in the series, negative = inhibition was -14.5% (inactive).

For the compound `O=C(NCc1ccco1)c1cccn2c(=O)c3c4c(sc3nc12)CCCC4`, the Potency was 44.7 µM (active).

Regarding `CCc1ccccc1NC(=O)CSc1nnc([C@@H](NC(=O)OC(C)(C)C)C(C)C)o1`, the largest response in the series, negative = inhibition is 0.218% (inactive).

In the case of `CCCn1c(SCC(=O)c2ccc3c(c2)OCCO3)nnc1C(C)C`, the Potency is 79.4 µM (active).

Regarding `S=c1[nH]nc(-c2ccncc2)n1/N=C/c1ccccc1Cl`, the largest response in the series, negative = inhibition is -1.85% (inactive).

Consider `Cc1ccc(Cc2c(C)nc3nc(SCC(=O)NCCN4CCOCC4)nn3c2C)cc1`, for which the largest response in the series, negative = inhibition was -2.31% (inactive).

Regarding `CCOc1ccc(Cn2nnc(C(=O)NCc3ccccc3)c2N)cc1`, the largest response in the series, negative = inhibition is 9.87% (inactive).

As to `O=C(Nc1ccc(N2CCOCC2)c(Cl)c1)c1ccc(S(=O)(=O)N2CCOCC2)cc1`, the largest response in the series, negative = inhibition is 10.6% (inactive).

For `CCCN1CCN(C(=O)CCCNC(=O)c2ccc(Cl)cc2)CC1`, the largest response in the series, negative = inhibition was 8.54% (inactive).

For the compound `COc1cc(COCC(O)CN2CCN(Cc3ccc4c(c3)OCO4)CC2)cc(OC)c1OC` (configuration not stated), the largest response in the series, negative = inhibition is 8.76% (inactive).

In the case of `Cc1c(CC(=O)N2CCN(C(=O)C3COc4ccccc4O3)CC2)c(=O)oc2c(O)c(O)ccc12` (configuration not stated), the largest response in the series, negative = inhibition is -23.7% (inactive).

For the compound `Cn1cccc1-c1nc2ccccc2n1C`, the largest response in the series, negative = inhibition is 1.06% (inactive).

As for `CCCCCCC(=O)N(O)C1CC(=O)N(c2ccccc2)C1=O` (configuration not stated), the Potency was 7.08 µM (active).

Consider `CCOc1ccccc1NC(=O)Cc1cccs1`, for which the largest response in the series, negative = inhibition was 13.9% (inactive).

Regarding `O=Cc1cn(-c2ccccc2)nc1-c1ccccn1`, the largest response in the series, negative = inhibition is 19.4% (inactive).

As for `O=C(Nc1cccnc1Cl)c1cc(-c2cccc(Cl)c2)on1`, the largest response in the series, negative = inhibition was -6.07% (inactive).

For the compound `Cc1c(C(=O)N2CCCC2)c(S(=O)(=O)NCC(C)c2ccccc2)c(C)n1C` (configuration not stated), the largest response in the series, negative = inhibition was -2.67% (inactive).

For the compound `CCOC(=O)Cn1c(=O)n(Cc2ccc(OC)cc2)c(=O)c2cccnc21`, the largest response in the series, negative = inhibition was 13% (inactive).

Take `COCCCNC(=O)[C@H]1N2C(=O)c3ccccc3C2SC1(C)C` (some centres not stated): the Potency is 56.2 µM (active).

With `CCC(c1nnnn1C1CCCC1)N(Cc1cccs1)Cc1cc2cccc(C)c2[nH]c1=O` (configuration not stated), the largest response in the series, negative = inhibition is 9.11% (inactive).

For `O=C(C[n+]1cc(Br)cc2ccccc21)c1ccc(F)cc1`, the largest response in the series, negative = inhibition is 4.07% (inactive).

For the compound `COc1ccc(Cn2c(=O)cc(C)[nH]c2=S)cc1`, the largest response in the series, negative = inhibition was -4.49% (inactive).

Take `Nc1nc(Nc2ccccc2)nc(NCCO)c1[N+](=O)[O-]`: the largest response in the series, negative = inhibition is 13.5% (inactive).

Regarding `CCC(C(=O)OC)n1cnc2scc(-c3ccc(C)cc3)c2c1=O` (configuration not stated), the largest response in the series, negative = inhibition is 6.01% (inactive).

Turning to `O=[N+]([O-])c1ccc(N/N=C2/CCCCC2c2ccccn2)c([N+](=O)[O-])c1` (configuration not stated), the Potency was 35.5 µM (active).

Regarding `C=CCn1c(CCNC(=O)c2cccs2)n[nH]c1=S`, the Potency was 7.94 µM (active).

As for `CCOc1ccc2nc(SC(CC)C(=O)Nc3cc(C)on3)sc2c1` (configuration not stated), the largest response in the series, negative = inhibition was 9.59% (inactive).

As for `CCC1Sc2ccc(S(=O)(=O)CCC(=O)NCc3cccs3)cc2NC1=O` (configuration not stated), the largest response in the series, negative = inhibition is 20.6% (inactive).

In the case of `CCOC(=O)N1CCN(C(=O)c2ccc3c(=O)n(CCc4ccc(OC)c(OC)c4)c(=O)[nH]c3c2)CC1`, the largest response in the series, negative = inhibition is 8.01% (inactive).
